The results in this text go back to PubChem BioAssay.

“And” between values parts separate entries of the source, which are not always exact repeats. Identical values can stand only once. The source made the active and inactive calls. Unless noted, the rule behind the calls is not given here.

A short description of assay [1]: P. berghei load reduction in hepatocytes – cell-based, HepG2, luciferase luminescence, HepG2 viability, primary screen (AID 624349; in the data active = parasite load remaining mostly below about 12%, no sharp cut-off; inactive = mostly above about 10%;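 note: 100% = mean of DMSO negative control wells on the same plate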). Particulars: P. berghei liver stage in HepG2, luciferase luminescence, concentration not given here; parasite load remaining: stronger effect = lower value; viability: measured here: HepG2 viability without parasites.
Assay [2] can be described thus: signal quenchers or enhancers, Cy5 substrate/SSB – biochemical, NIH Clinical Collection, E. coli SSB, artefact control for HCV NS3 helicase inhibitor project (AID 743268). To be noted: Cy5-oligo bound E. coli SSB, fluorescence interference.
Assay [3] concerns Hepatitis C virus NS3 helicase. As to the kind of experiment: blockers of NS3h binding to DNA – biochemical, fluorescence polarization, NIH Clinical Collection, primary screen (AID 743270). Particulars: NS3 helicase binding to Cy5-dT15 DNA, stronger effect = higher value, concentration not given here.
The target of assay [4] is Single-stranded DNA-binding protein (Escherichia coli (strain K12)) (UniProt P0AGE0). The assay is described as follows: SSB-ssDNA binding inhibitors – biochemical, fluorescence polarization, NIH Clinical Collection, counter-screen for HCV NS3 helicase inhibitor project (AID 743271; in the data active = inhibition above about 28%). To be noted: E. coli SSB-DNA binding, stronger effect = higher value, concentration not given here.

Assay [5] in a line: compounds distorting NS3 helicase fluorescence signal – biochemical, NIH Clinical Collection, artefact control for HCV NS3 helicase inhibitor project (AID 743272).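 Note: HCV NS3 helicase with a Cy5 labelled single stranded DNA probe.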 To be noted: fluorescence interference counterscreen, HCV NS3 helicase assay; stronger effect = lower value.
The nature of assay [6]: Wnt pathway potentiators raising nuclear beta-catenin – imaging, WNT3A-conditioned medium, mouse C2C12, NPC library, primary screen (AID 1117326; in the data active = nuclear beta-catenin stimulation mostly above about 4.2%, no sharp cut-off; inactive = mostly below about 10%). To be noted: stronger effect = higher value.
Assay [7] can be described thus: stimulators of insulin release from INS-1E, primary screen, cell-based, 5 mM glucose, NPC library (AID 1117329;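 active = compound raises insulin release from rat beta cells at 5 mM glucose, no numeric limit stated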). To be noted: rat INS-1E insulin secretion, at 10 µM, stronger effect = higher value.
Assay [8] is described as follows: growth inhibition of GSK3B-pretreated HCT116 cells – cell-based, CellTiter-Glo, 0.2 to 20 µM (AID 1117336;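 active = compounds lowering colon cancer cell viability after pretreatment blocking the GSK3B kinase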). Particulars: HCT116 viability after GSK3B inhibitor, at 20 µM, stronger effect = higher value.
Assay [9] can be described thus: inhibition of endothelial tube formation, primary screen, imaging, VEGF stimulated, CD31 staining, tube area, NPC library (AID 1117340;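 active = compound that reduces growth-factor-driven endothelial tube area in a mixed cell culture, no cutoff stated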). To be noted: VEGF-stimulated ADSC/ECFC co-culture, at 10 µM, stronger effect = higher value.
Assay [10] is described as follows: GLP1 release stimulators, primary, NCI-H716, NPC library (AID 1117341;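 active = compound raises GLP1 secretion from the human gut endocrine cells, with no numeric limit stated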). Particulars: NCI-H716 cells, at 10 µM, stronger effect = higher value.
A short description of assay [11]: HCT116 colon cancer cell growth inhibition, primary screen, CellTiter-Glo luminescence, NPC library (AID 1117342;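 active = compounds that lower survival of HCT116 colon cancer cells in the luminescence readout, no numeric limit stated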). To be noted: at 20 µM (top of the series).
The nature of assay [12]: reduced SW480 viability measured with CellTiter-Glo, NPC library, primary (AID 1117343;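 active = compounds that lower viability of the colon cancer cells in the luminescence readout, with no numeric limit stated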). Particulars: CellTiter-Glo luminescence; at 20 µM (top of the series).
Assay [13] in a line: NPC library primary testing for decreased DLD-1 cell viability via CellTiter-Glo (AID 1117346;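 active = compounds that lower survival of DLD-1 colon cancer cells in the luminescence readout, no cutoff given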). Particulars: DLD-1 viability, CellTiter-Glo luminescence; at 20 µM (top of the series).
For assay [14], the target named is 6-phosphogluconate dehydrogenase, decarboxylating (Homo sapiens) (UniProt P52209). The assay is described as follows: inhibition of human phosphogluconate dehydrogenase – biochemical, recombinant enzyme, NADPH absorbance, primary screen (AID 1159550;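 active = at least 20% inhibition of 6-phosphogluconate dehydrogenase activity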). Particulars: recombinant 6PGD, NADPH absorbance 341 nm; at 10 µM; stronger effect = higher value.
Chain of 6-phosphogluconate dehydrogenase, decarboxylating (Homo sapiens) (P52209 whole entry, looked up): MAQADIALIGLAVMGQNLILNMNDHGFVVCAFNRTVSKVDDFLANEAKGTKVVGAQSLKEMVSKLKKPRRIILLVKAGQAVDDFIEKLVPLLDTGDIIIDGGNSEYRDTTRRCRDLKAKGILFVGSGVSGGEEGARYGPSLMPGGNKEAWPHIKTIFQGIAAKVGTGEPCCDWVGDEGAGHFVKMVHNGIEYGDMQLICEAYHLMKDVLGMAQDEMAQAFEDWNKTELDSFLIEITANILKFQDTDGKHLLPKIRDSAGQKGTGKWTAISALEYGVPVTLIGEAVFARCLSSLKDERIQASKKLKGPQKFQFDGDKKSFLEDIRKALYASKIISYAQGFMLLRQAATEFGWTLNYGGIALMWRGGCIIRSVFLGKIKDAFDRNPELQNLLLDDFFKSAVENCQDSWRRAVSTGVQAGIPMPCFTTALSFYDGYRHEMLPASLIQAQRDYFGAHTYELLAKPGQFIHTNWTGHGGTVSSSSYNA
The nature of assay [15]: viability loss with induced miR-34 in A549 – imaging, A549 dox-inducible miR-34, nuclei and caspase counts, primary screen (AID 1347080;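 active = compounds whose cell count with miR-34 switched on is under 0.7 times the count with it off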). Particulars: A549 miR-34 inducible, Hoechst nuclei count, 48 h.
The nature of assay [16]: MELAS cybrid and Rieske KO viability enhancers – cell-based, MELAS cybrids, Rieske KO mouse fibroblasts, CellTiter-Glo, primary screen (AID 1508586;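 active = mean z-score across replicates of 1.96 or higher in either the MELAS or the Rieske mutant cell line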;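 note: z relative to plate mean and SD of compound and empty wells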). Particulars: low glucose.
The target in assay [17] is NAD(+) hydrolase SARM1 (Homo sapiens) (UniProt Q6SZW1). The assay is described as follows: blocking NAD cleavage by SARM1 SAM-TIR – cell lysate, NAD-Glo luminescence (AID 1508614;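 active = compound whose remaining NAD level is above about 45 nM, limit read from the data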;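 note: higher remaining NAD means stronger inhibition of SARM1 NADase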). Particulars: SAM-TIR HEK293T lysate NADase, at 1 µM, stronger effect = higher value.
Chain of NAD(+) hydrolase SARM1 (Homo sapiens) (Q6SZW1 whole entry, looked up, the tested form may be a part): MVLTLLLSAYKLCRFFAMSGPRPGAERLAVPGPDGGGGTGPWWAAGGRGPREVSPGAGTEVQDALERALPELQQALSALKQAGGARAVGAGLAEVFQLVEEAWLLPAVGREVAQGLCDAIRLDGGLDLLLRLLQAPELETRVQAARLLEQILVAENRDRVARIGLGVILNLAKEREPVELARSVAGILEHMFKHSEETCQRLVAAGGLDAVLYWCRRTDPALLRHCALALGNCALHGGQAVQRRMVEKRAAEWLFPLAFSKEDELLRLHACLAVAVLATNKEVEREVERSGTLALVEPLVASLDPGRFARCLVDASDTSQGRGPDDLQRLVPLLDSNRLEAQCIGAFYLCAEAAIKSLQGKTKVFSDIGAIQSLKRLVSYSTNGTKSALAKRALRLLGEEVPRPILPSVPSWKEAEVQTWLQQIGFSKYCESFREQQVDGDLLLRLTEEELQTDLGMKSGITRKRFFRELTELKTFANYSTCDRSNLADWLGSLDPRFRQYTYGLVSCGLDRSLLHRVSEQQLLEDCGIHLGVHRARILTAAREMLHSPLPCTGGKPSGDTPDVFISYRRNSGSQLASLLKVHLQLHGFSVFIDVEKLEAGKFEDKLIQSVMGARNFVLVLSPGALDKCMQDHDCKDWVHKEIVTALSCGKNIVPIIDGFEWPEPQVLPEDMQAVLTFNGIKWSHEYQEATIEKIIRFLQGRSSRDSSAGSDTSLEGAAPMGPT
In assay [18] the target is Mitogen-activated protein kinase 7 (Homo sapiens) (UniProt Q13164). The assay is described as follows: Gal4-ERK5 driven luciferase induction – cell-based, HTS, primary screen (AID 1508626;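 active = luciferase signal above three times the same-plate solvent-only control wells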;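 note: luciferase driven by Gal4-ERK5 fusion binding five Gal4 sites before minimal TATA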). Particulars: HeLa Gal4-ERK5 transactivation, 18 h, at 5 µM, stronger effect = higher value.
Chain of Mitogen-activated protein kinase 7 (Homo sapiens) (Q13164 whole entry, looked up, the tested form may be a part): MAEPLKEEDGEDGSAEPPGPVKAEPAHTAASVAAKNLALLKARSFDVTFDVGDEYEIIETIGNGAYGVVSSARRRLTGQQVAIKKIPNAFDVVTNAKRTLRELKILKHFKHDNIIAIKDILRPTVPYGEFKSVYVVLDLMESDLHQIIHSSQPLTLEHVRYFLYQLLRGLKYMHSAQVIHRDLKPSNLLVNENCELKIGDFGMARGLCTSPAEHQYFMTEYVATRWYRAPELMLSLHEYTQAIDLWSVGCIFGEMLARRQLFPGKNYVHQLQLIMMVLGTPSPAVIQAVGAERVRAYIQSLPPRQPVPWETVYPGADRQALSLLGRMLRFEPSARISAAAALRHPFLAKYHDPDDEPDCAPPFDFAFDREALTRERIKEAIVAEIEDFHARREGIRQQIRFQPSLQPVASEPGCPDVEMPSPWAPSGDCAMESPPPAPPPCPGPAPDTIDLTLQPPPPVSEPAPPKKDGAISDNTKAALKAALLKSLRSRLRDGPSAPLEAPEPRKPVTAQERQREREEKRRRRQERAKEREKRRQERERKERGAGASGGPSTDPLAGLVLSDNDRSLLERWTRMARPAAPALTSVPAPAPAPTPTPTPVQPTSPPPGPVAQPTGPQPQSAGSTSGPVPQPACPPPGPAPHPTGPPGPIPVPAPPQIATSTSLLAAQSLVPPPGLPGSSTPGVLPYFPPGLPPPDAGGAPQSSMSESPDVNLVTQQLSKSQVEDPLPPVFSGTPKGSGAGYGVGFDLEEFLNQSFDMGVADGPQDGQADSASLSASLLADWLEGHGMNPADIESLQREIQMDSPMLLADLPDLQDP
Another assay deals with F380Y. As to the kind of experiment: BK channel mutant inhibitors and activators – cell-based, U2OS BacMam, thallium flux, beta subunits, selectivity assay, profiling panel (AID 1259406;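 active = thallium flux through the channel raised or lowered by more than 3 SD from vehicle-only wells, actives on both sides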;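 note: initial slope of Thallos dye fluorescence rise after thallium is added; log ratio against the mean of 0.3% DMSO vehicle wells on the same plate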). Particulars: U2OS BacMam BK variants, at 30 µM.
A short description of assay [19]: EMT-state selective cytotoxicity in co-culture – imaging, PC-3E GFP, TEM4-18 mCherry, primary screen (AID 1345086;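 active = compounds killing one labelled cell type while sparing the other, by normalised counts and ratio limits, not self-fluorescent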;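 note: cells exposed to compound for 72 h before imaging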;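 for red/green cell ratio (normalised): normalised mesenchymal count divided by normalised epithelial count so high means epithelial killing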). To be noted: PC-3E GFP / TEM4-18 mCherry co-culture, imaging cell counts, at 1 µM.
The mark [20] stands for this setting: stronger effect = lower value, cell number ratio, induced over uninduced.
Setting [21] is: measured here: relative caspase fold change +Dox/-Dox.
Where [22] appears, read: measured here: total cells with miR-34 induction, stronger effect = lower value.
Setting [23] is: measured here: total cells without miR-34 induction.
The mark [24] stands for this setting: MELAS cybrid survival, CellTiter-Glo 48 h, stronger effect = higher value.
Where [25] appears, read: Rieske KO mouse fibroblast survival, CellTiter-Glo 72 h.

Take `C[C@]12CCC(=O)C=C1CC[C@@H]1[C@@H]2C(=O)C[C@@]2(C)[C@H]1CC[C@]2(O)C(=O)CO`: the parasite load remaining in assay [1] is 29.2% (inactive) and 101% (inactive) and 66.2% (inactive). Besides, the viability in [1] is 48% and 86.7% and 71%. The fluorescence ratio in [2] and in assay [5] was 0.97 (inactive) throughout. Further, the values for the inhibition in assay [3], in assay [4] and in assay [14] were -1.97% (inactive), 2.76% (inactive) and 4.09% (inactive), respectively. Also, the nuclear beta-catenin stimulation in assay [6] (at 10 µM) was -0.9% (inactive); in assay [6] (stimulation, at 2 µM), 1.3%. The insulin secretion stimulation in assay [7] is -3.1% (inactive). The viability decrease in assay [8] is -9.9% (inactive). Also, the tube area decrease in [9] was 4.3% (inactive). For the same compound, the GLP1 secretion stimulation in assay [10] was -2.4% (inactive). The inhibition of viability in assay [11] is 4.4% (inactive). The viability decrease (inhibition) in assay [12] is 6.5% (inactive); in assay [13], -2.6% (inactive). Also, the fold change in assay [15] (setting [20]) is 0.98 (inactive) and 0.917 (inactive); in [15] (setting [21]), 2.11 and 1.06. In addition, the cell count was 8700 and 9320 in assay [15] (setting [22]); 8880 and 10200 in assay [15] (setting [23]). For the same compound, the z-score in assay [16] (setting [24]) is 1.14 (inactive); in assay [16] (setting [25]), -0.104. Also, the remaining NAD in assay [17] is 10 nM (inactive). Also, the luciferase signal in [18] is 36 AU (inactive). In addition, in the assay with F380Y, the log fold change Tl+ flux is 0.0198 (inactive).

For the compound `Cc1cccc(Nc2ccncc2S(=O)(=O)NC(=O)NC(C)C)c1`, the parasite load remaining in assay [1] was 136% (inactive) and 72.2% (inactive) and 143% (inactive). The viability in assay [1] was 83% and 88.5% and 82%. Besides, the fluorescence ratio in assay [2] is 1.01 (inactive); in [5] it was 1.02 (inactive). Moreover, the inhibition in [3] was -1.19% (inactive); in assay [4], -0.1% (inactive); in assay [14] it was -8.28% (inactive). In addition, the nuclear beta-catenin stimulation was -1.1% (inactive) in [6] (at 10 µM) and -0.1% in assay [6] (stimulation, at 2 µM). Besides, in assay [7], the insulin secretion stimulation is 5% (inactive). Moreover, the viability decrease in [8] is -8.2% (inactive). In assay [9], the tube area decrease was -9.9% (inactive). Also, the GLP1 secretion stimulation in [10] is -2% (inactive). The inhibition of viability in assay [11] is -1.7% (inactive). The figures for the viability decrease (inhibition) in assay [12] and in [13] were -0.7% (inactive) and -9.6% (inactive), respectively. Further, the fold change is 0.955 (inactive) and 0.95 (inactive) in assay [15] (setting [20]); 0.599 and 1.15 in [15] (setting [21]). The cell count is 8770 and 10100 in [15] (setting [22]); 9180 and 10600 in assay [15] (setting [23]). Moreover, the values for the z-score in assay [16] (setting [24]) and in assay [16] (setting [25]) were -0.921 (inactive) and -0.333, respectively. Also, in assay [17], the remaining NAD was 10 nM (inactive). For the same compound, in the assay with F380Y, the log fold change Tl+ flux was 0.0355 (inactive).

On to `CN[C@@H]1[C@H](O)[C@H](NC)[C@H]2O[C@@]3(O)C(=O)C[C@@H](C)O[C@H]3O[C@@H]2[C@H]1O`, for which the fluorescence ratio was 1.06 (inactive) in [2] and 1.01 (inactive) in [5]. The inhibition is -5% (inactive) in [3], -4.29% (inactive) in [4] and -6.86% (inactive) in assay [14]. Further, the nuclear beta-catenin stimulation in assay [6] (at 10 µM) is 0.2% (inactive); in assay [6] (stimulation, at 2 µM) it was 3.5%. Further, in [7], the insulin secretion stimulation was -0.2% (inactive). In [8], the viability decrease is 12.5% (inactive). Also, the tube area decrease in assay [9] was -8.4% (inactive). Besides, in assay [10], the GLP1 secretion stimulation is 23.7% (active). The inhibition of viability in assay [11] is 6.2% (inactive). In addition, the results for the viability decrease (inhibition) in assay [12] and in assay [13] were 12.1% (inactive) and 3.7% (inactive), respectively. Moreover, the red/green cell ratio (normalised) in assay [19] (actives lie on both sides, counts scaled to control wells, 1 = unselective) was 1.39 (inactive). The figures for the normalised cell number in [19] (measured here: epithelial PC-3E GFP cell survival) and in assay [19] (measured here: mesenchymal TEM4-18 mCherry cell survival) were 0.94 and 1.31, respectively. The z-score in assay [16] (setting [24]) was 0.0203 (inactive) and 0.894 (inactive); in assay [16] (setting [25]), 0.169 and 0.769. Besides, in [17], the remaining NAD was 10 nM (inactive). Further, the luciferase signal in assay [18] was 44 AU (inactive). The log fold change Tl+ flux in the assay with F380Y was -0.0285 (inactive).

With `Cn1c(=O)c2[nH]cnc2n(C)c1=O`, the inhibition in assay [3] was 0.45% (inactive); in assay [4], -2.76% (inactive); in assay [14], 4.58% (inactive). In assay [5], the fluorescence ratio is 1 (inactive). Further, the nuclear beta-catenin stimulation in assay [6] (at 10 µM) is 1.1% (inactive); in [6] (stimulation, at 2 µM), 0.3%. Also, the insulin secretion stimulation in assay [7] was 0.2% (inactive). The viability decrease in assay [8] is 0.3% (inactive). The tube area decrease in [9] was -10.1% (inactive). Moreover, the GLP1 secretion stimulation in assay [10] was -0.8% (inactive). Moreover, the inhibition of viability in [11] is 6% (inactive). Further, the viability decrease (inhibition) in assay [12] was 20.4% (inactive); in [13], -2.35% (inactive). Moreover, the remaining NAD in assay [17] is 10 nM (inactive). Further, the luciferase signal in assay [18] is 96 AU (inactive). In addition, in the assay on F380Y, the log fold change Tl+ flux was 0.0321 (inactive).
